About 360 (0.41%) of roughly 87,000 compounds were called active. For the sample, actives were picked, then their nearest neighbours and some compounds at random. A number with no mark means an inactive call. Cut-off read from the data, not from the text of the source: active = cytotoxicity above about 50%; inactive = the rest.
test: HT1080 cell viability loss – fluorescence readout (AID 620); conditions: at 10 µM, hits give high values;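 note: cells exposed to compound overnight then 4 h with Alamar Blue; 0% = vehicle DMSO and 100% = killing control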

Compound | cytotoxicity
Cc1ccc2nc3sc(C(=O)N4CCOCC4)c(N)c3cc2c1 | 55.8% (active)
Cn1c(=N)n(CC(O)c2cccc3ccccc23)c2ccccc21 (centres undefined) | 57.8% (active)
Cc1cccc(-c2nnc3n2N=C(c2ccccc2)CS3)c1 | 5.5%
N#CC1=C(N)Oc2cc3ccccc3cc2C1c1cccnc1 (centres undefined) | 47.6%
Cc1cc(NC(=O)COC(=O)c2ccc(NS(=O)(=O)c3ccc(C)c(C)c3)cc2)no1 | -8.8%
FC(F)(F)c1cc(-c2ccco2)nc(-n2nnc3ccccc32)n1 | -10.9%
COc1ccc(S(=O)(=O)Nc2cc(Cl)ccc2OC)cc1 | 70.9% (active)
Cc1ccc(C)c(CN2C(=O)C3(OCCCO3)c3ccccc32)c1 | -5.2%
COc1ccc(N2CCN(C(=O)c3ccc(CS(=O)(=O)c4ccc(OC)cc4)o3)CC2)cc1 | -8.4%
CCOc1cc(N2CCOCC2)c(OCC)cc1NS(=O)(=O)c1ccc(Cl)s1 | 51.9% (active)
CC(=O)c1ccc(NC(=O)C(Cc2ccccc2)NC(=O)c2ccco2)cc1 (centres undefined) | 16.9%
CC(C)CNS(=O)(=O)c1ccc(CCC(=O)N2CCOCC2)cc1 | 2.1%
Cc1cc(NC(=O)Nc2cc(C)nn2-c2ccccc2)n(-c2ccccc2)n1 | 4.3%
CCN1CCN(c2ncc3c(n2)CC(c2cc(OC)c(OC)c(OC)c2)CC3=O)CC1 (centres undefined) | 51.1% (active)
COc1ccc(NS(=O)(=O)c2cc(C)ccc2C)cc1 | 2.8%
Cc1c(C(=O)NC2CCCCC2)oc2c1C(=O)CC(C)(C)C2 | -3.7%
CCOCC(=O)Nc1ccccc1C(=O)OCC | -3.7%

Compound | cytotoxicity
Clc1ccc(C2C3=C(Nc4ncnn42)c2ccccc2CC3)cc1 (centres undefined) | -2.4%
O=C(NCc1ccco1)C(C(=O)c1ccc(F)cc1)n1ccccc1=O (centres undefined) | -0.6%
Cn1c(=O)c2c(nc(SCCCC#N)n2Cc2c(F)cccc2Cl)n(C)c1=O | 1.4%
O=C(Nc1ccc(N2CCOCC2)cc1)c1cc2ccccc2o1 | 1.6%
CCOc1ccc(Nc2cc(C)nc(N3CCOCC3)n2)cc1 | -0.6%
O=c1ccc(Cc2ccccn2)n[nH]1 | -6.4%
Cc1ccc(C(=O)N2c3ccccc3N(Cc3ccccc3)C(=O)C2(C)C)cc1 | -12.6%
CCCC(=O)N1CCN(c2ccc(NC(=O)c3cc4ccccc4o3)cc2Cl)CC1 | 69.8% (active)
CCCCOc1ccc(S(=O)(=O)Nc2cc(OC)ccc2OC)cc1 | 4.8%
CC(C)Cc1nnc(NC(=O)CC(=O)Nc2ccccc2C(=O)O)s1 | -4.8%
Oc1ccc(-c2csc(-c3ccccc3)n2)cc1O | 15.6%
O=C(CCNS(=O)(=O)c1ccccc1F)NCc1ccc2c(c1)OCO2 | -0.4%
COc1ccc(C2C(C#N)=C(C)NC3=C2C(=O)c2ccccc23)cc1 (centres undefined) | 3%
CCOC(=O)c1[nH]c2c(c1C)C(=O)CC(c1ccco1)C2 (centres undefined) | 66% (active)
CN(C)S(=O)(=O)c1ccc(S(=O)(=O)N(CC(=O)Nc2ccccc2)Cc2ccco2)cc1 | 4.9%
COc1ccc(S(=O)(=O)N2CCN(S(=O)(=O)c3ccc4c(c3)OCCO4)CC2)cc1 | 2.3%
CCOC(=O)c1ccc(NC(=O)C(CC)(CC)C(=O)OCC)cc1 | -4.9%
